In PubChem BioAssay AID1159580 (chemical genetic matrix, 2015):
The whole screen tested about 5,500 compounds, of which about 2,000 (36%) were called active. Roughly 18% stayed inconclusive and do not appear here. Cut-off read from the data, not from the text of the source: active = normalized growth mostly below about 0.91 (no sharp cut-off); inconclusive = no clear call, values can overlap the other calls; inactive = mostly above about 0.92. The list shows a part of the results.

Assay: chemical genetic growth profiling, strain panel (AID 1159580);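 note: tested at 20 µM; growth read once vehicle control cultures reached saturation at 30 °C; 1 = growth at the plate median or of vehicle wells; lower values mean less growth of the strain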
Conditions: growth OD
[1] = S. cerevisiae deletion strains, locus YDL101C, strain DUN1, stronger effect = lower value
[2] = S. cerevisiae deletion strains, locus YHR030C, strain SLT2, stronger effect = lower value
[3] = S. cerevisiae deletion strains, locus YJL095W, strain BCK1, stronger effect = lower value
[4] = S. cerevisiae deletion strains, locus YOR061W, strain CKA2, stronger effect = lower value

Measured: normalized growth

Oc1c(Br)cc(Br)cc1/C=N\n1cnnc1
active: S. cerevisiae deletion strains, locus YDL214C, strain PRR2, stronger effect = lower value 0.588 | S. cerevisiae deletion strains, locus YDR477W, strain SNF1, stronger effect = lower value 0.308 | S. cerevisiae deletion strains, locus YER123W, strain YCK3, stronger effect = lower value 0.452 | S. cerevisiae deletion strains, locus YER133W, strain GLC7, stronger effect = lower value 0.483 | S. cerevisiae deletion strains, locus YGR040W, strain KSS1, stronger effect = lower value 0.391 | S. cerevisiae deletion strains, locus YGR052W, strain FMP48, stronger effect = lower value 0.323 | S. cerevisiae deletion strains, locus YGR092W, strain DBF2, stronger effect = lower value 0.116 | [2] 0.307 | S. cerevisiae deletion strains, locus YHR079C, strain IRE1, stronger effect = lower value 0.246 | S. cerevisiae deletion strains, locus YHR082C, strain KSP1, stronger effect = lower value 0.32 | S. cerevisiae deletion strains, locus YHR205W, strain SCH9, stronger effect = lower value 0.0783 | [3] 0.26 | S. cerevisiae deletion strains, locus YJL157C, strain FAR1, stronger effect = lower value 0.412 | S. cerevisiae deletion strains, locus YJR066W, strain TOR1, stronger effect = lower value 0.287 | S. cerevisiae deletion strains, locus YKL048C, strain ELM1, stronger effect = lower value 0.289 | S. cerevisiae deletion strains, locus YKL067W, strain YNK1, stronger effect = lower value 0.503 | S. cerevisiae deletion strains, locus YKL101W, strain HSL1, stronger effect = lower value 0.225 | S. cerevisiae deletion strains, locus YKL203C, strain TOR2, stronger effect = lower value 0.244 | S. cerevisiae deletion strains, locus YLR113W, strain HOG1, stronger effect = lower value 0.369 | S. cerevisiae deletion strains, locus YLR133W, strain CKI1, stronger effect = lower value 0.305 | S. cerevisiae deletion strains, locus YLR403W, strain SFP1, stronger effect = lower value 0.122 | S. cerevisiae deletion strains, locus YML070W, strain DAK1, stronger effect = lower value 0.606 | S. cerevisiae deletion strains, locus YMR205C, strain PFK2 (second series), stronger effect = lower value 0.355 | S. cerevisiae deletion strains, locus YNL020C, strain ARK1, stronger effect = lower value 0.259 | S. cerevisiae deletion strains, locus YNL183C, strain NPR1, stronger effect = lower value 0.354 | S. cerevisiae deletion strains, locus YNL307C, strain MCK1 (second series), stronger effect = lower value 0.138 | S. cerevisiae deletion strains, locus YOL136C, strain PFK27, stronger effect = lower value 0.517 | [4] 0.15 | S. cerevisiae deletion strains, locus YOR119C, strain RIO1, stronger effect = lower value 0.237 | S. cerevisiae deletion strains, locus YOR231W, strain MKK1, stronger effect = lower value 0.316 | S. cerevisiae deletion strains, locus YPL031C, strain PHO85, stronger effect = lower value 0.303 | S. cerevisiae deletion strains, locus YPL153C, strain RAD53, stronger effect = lower value 0.416 | S. cerevisiae deletion strains, locus YPL204W, strain HRR25, stronger effect = lower value 0.348 | S. cerevisiae deletion strains, locus YPL256C, strain CLN2, stronger effect = lower value 0.462 | S. cerevisiae deletion strains, strain NNK1, stronger effect = lower value 0.289
inactive: S. cerevisiae deletion strains, locus YAR019C, strain CDC15, stronger effect = lower value 0.938 | S. cerevisiae deletion strains, locus YBL105C, strain PKC1, stronger effect = lower value 0.942 | S. cerevisiae deletion strains, locus YBR135W, strain CKS1, stronger effect = lower value 0.943 | S. cerevisiae deletion strains, locus YBR136W, strain MEC1, stronger effect = lower value 0.943 | S. cerevisiae deletion strains, locus YBR160W, strain CDC28, stronger effect = lower value 0.958 | S. cerevisiae deletion strains, locus YDL017W, strain CDC7, stronger effect = lower value 0.943 | S. cerevisiae deletion strains, locus YDL028C, strain MPS1, stronger effect = lower value 0.941 | [1] 0.915 | S. cerevisiae deletion strains, locus YDL108W, strain KIN28, stronger effect = lower value 0.945 | S. cerevisiae deletion strains, locus YDL132W, strain cdc53, stronger effect = lower value 0.947 | S. cerevisiae deletion strains, locus YDR052C, strain DBF4, stronger effect = lower value 0.947 | S. cerevisiae deletion strains, locus YDR054C, strain cdc34, stronger effect = lower value 0.933 | S. cerevisiae deletion strains, locus YDR226W, strain ADK1, stronger effect = lower value 0.947 | S. cerevisiae deletion strains, locus YFL009W, strain cdc4, stronger effect = lower value 0.954 | S. cerevisiae deletion strains, locus YFL029C, strain CAK1, stronger effect = lower value 0.949 | S. cerevisiae deletion strains, locus YFR003C, strain YPI1, stronger effect = lower value 0.945 | S. cerevisiae deletion strains, locus YFR019W, strain FAB1, stronger effect = lower value 0.791 | S. cerevisiae deletion strains, locus YFR028C, strain CDC14, stronger effect = lower value 0.958 | S. cerevisiae deletion strains, locus YIL147C, strain SLN1, stronger effect = lower value 0.907 | S. cerevisiae deletion strains, locus YJR016C, strain ILV3, stronger effect = lower value 0.951 | S. cerevisiae deletion strains, locus YJR066W, strain TOR1 (second series), stronger effect = lower value 0.728 | S. cerevisiae deletion strains, locus YKL193C, strain SDS22, stronger effect = lower value 0.943 | S. cerevisiae deletion strains, locus YMR001C, strain CDC5, stronger effect = lower value 0.903 | S. cerevisiae deletion strains, locus YMR277W, strain FCP1, stronger effect = lower value 0.931 | S. cerevisiae deletion strains, locus YNL006W, strain LST8, stronger effect = lower value 0.927 | S. cerevisiae deletion strains, locus YNL161W, strain CBK1, stronger effect = lower value 0.944 | S. cerevisiae deletion strains, locus YNL207W, strain RIO2, stronger effect = lower value 0.942 | S. cerevisiae deletion strains, locus YNL222W, strain SSU72, stronger effect = lower value 0.944 | S. cerevisiae deletion strains, locus YOL078W, strain AVO1, stronger effect = lower value 0.926 | S. cerevisiae deletion strains, locus YOR329C, strain SCD5, stronger effect = lower value 0.934 | S. cerevisiae deletion strains, locus YPL209C, strain IPL1, stronger effect = lower value 0.95 | S. cerevisiae deletion strains, locus YPR025C, strain CCL1, stronger effect = lower value 0.946 | S. cerevisiae deletion strains, locus YPR106W, strain ISR1, stronger effect = lower value 0.918 | S. cerevisiae deletion strains, locus YPR111W, strain DBF20, stronger effect = lower value 0.918 | S. cerevisiae deletion strains, strain TSCII, stronger effect = lower value 0.938

CCOC(=O)NC1=C(C2CC2)C(=O)C(NC(=O)OCC)=C(C2CC2)C1=O
inactive: S. cerevisiae deletion strains, locus YAL013W, strain DEP1, stronger effect = lower value 0.97 | S. cerevisiae deletion strains, locus YBR021W, strain FUR4, stronger effect = lower value 0.961 | S. cerevisiae deletion strains, locus YBR229C, strain ROT2, stronger effect = lower value 1 | S. cerevisiae deletion strains, locus YCL029C, strain bik1, stronger effect = lower value 0.993 | S. cerevisiae deletion strains, locus YDL035C, strain GPR1, stronger effect = lower value 1 | S. cerevisiae deletion strains, locus YDL074C, strain BRE1, stronger effect = lower value 1.04 | [1] 1 | S. cerevisiae deletion strains, locus YDL134C, strain PPH21, stronger effect = lower value 1 | S. cerevisiae deletion strains, locus YDL185W, strain tfp1, stronger effect = lower value 0.98 | S. cerevisiae deletion strains, locus YDL192W, strain arf1, stronger effect = lower value 0.991 | S. cerevisiae deletion strains, locus YDR101C, strain arx1, stronger effect = lower value 0.993 | S. cerevisiae deletion strains, locus YDR150W, strain NUM1, stronger effect = lower value 0.99 | S. cerevisiae deletion strains, locus YDR162C, strain NBP2, stronger effect = lower value 1.01 | S. cerevisiae deletion strains, locus YDR318W, strain mcm21, stronger effect = lower value 0.99 | S. cerevisiae deletion strains, locus YDR388W, stronger effect = lower value 0.995 | S. cerevisiae deletion strains, locus YDR502C, strain sam2, stronger effect = lower value 0.996 | S. cerevisiae deletion strains, locus YEL061C, strain CIN8, stronger effect = lower value 0.995 | S. cerevisiae deletion strains, locus YER110C, stronger effect = lower value 0.98 | S. cerevisiae deletion strains, locus YER155C, strain BEM2, stronger effect = lower value 0.994 | S. cerevisiae deletion strains, locus YER167W, strain BCK2, stronger effect = lower value 0.98 | S. cerevisiae deletion strains, locus YGL078C, strain dbp3, stronger effect = lower value 0.983 | S. cerevisiae deletion strains, locus YGL086W, strain mad1, stronger effect = lower value 0.982 | S. cerevisiae deletion strains, locus YGL248W, strain PDE1, stronger effect = lower value 1 | S. cerevisiae deletion strains, locus YGR078C, strain PAC10, stronger effect = lower value 1.01 | S. cerevisiae deletion strains, locus YGR135W, strain pre9, stronger effect = lower value 1 | S. cerevisiae deletion strains, locus YGR229C, strain SMI1, stronger effect = lower value 1.04 | S. cerevisiae deletion strains, locus YGR252W, strain gcn5, stronger effect = lower value 1.02 | [2] 0.986 | S. cerevisiae deletion strains, locus YHR079C, strain IRE1 (second series), stronger effect = lower value 0.99 | S. cerevisiae deletion strains, locus YHR094C, strain hxt1, stronger effect = lower value 0.976 | S. cerevisiae deletion strains, locus YHR129C, strain ARP1, stronger effect = lower value 0.999 | S. cerevisiae deletion strains, locus YHR200W, strain rpn10, stronger effect = lower value 0.992 | S. cerevisiae deletion strains, locus YIL066C, strain RNR3, stronger effect = lower value 1 | S. cerevisiae deletion strains, locus YIL073C, strain SPO22, stronger effect = lower value 0.9 | S. cerevisiae deletion strains, locus YIL125W, strain kgd1, stronger effect = lower value 0.988 | S. cerevisiae deletion strains, locus YIR030C, strain dcg1, stronger effect = lower value 0.995 | [3] 1.05 | S. cerevisiae deletion strains, locus YJL134W, strain LCB3, stronger effect = lower value 0.993 | S. cerevisiae deletion strains, locus YJL168C, strain set2, stronger effect = lower value 0.993 | S. cerevisiae deletion strains, locus YJL187C, strain SWE1 (second series), stronger effect = lower value 0.988 | S. cerevisiae deletion strains, locus YJR043C, strain POL32, stronger effect = lower value 0.997 | S. cerevisiae deletion strains, locus YJR075W, strain HOC1, stronger effect = lower value 0.999 | S. cerevisiae deletion strains, locus YKL009W, strain mrt4, stronger effect = lower value 0.973 | S. cerevisiae deletion strains, locus YKL068W, stronger effect = lower value 0.98 | S. cerevisiae deletion strains, locus YKL085W, strain MDH1 (second series), stronger effect = lower value 0.984 | S. cerevisiae deletion strains, locus YKL085W, strain MDH1, stronger effect = lower value 0.984 | S. cerevisiae deletion strains, locus YKL190W, strain CNB1, stronger effect = lower value 0.994 | S. cerevisiae deletion strains, locus YKR001C, strain vps1, stronger effect = lower value 0.989 | S. cerevisiae deletion strains, locus YLR039C, strain RIC1, stronger effect = lower value 0.96 | S. cerevisiae deletion strains, locus YLR058C, strain SHM2, stronger effect = lower value 0.984 | S. cerevisiae deletion strains, locus YLR102C, strain apc9, stronger effect = lower value 0.992 | S. cerevisiae deletion strains, locus YLR262C, strain YPT6, stronger effect = lower value 1.01 | S. cerevisiae deletion strains, locus YLR268W, strain sec22, stronger effect = lower value 1.01 | S. cerevisiae deletion strains, locus YLR330W, strain CHS5, stronger effect = lower value 0.989 | S. cerevisiae deletion strains, locus YLR342W, strain FKS1 (second series), stronger effect = lower value 0.976 | S. cerevisiae deletion strains, locus YLR371W, strain rom2, stronger effect = lower value 0.976 | S. cerevisiae deletion strains, locus YLR418C, strain cdc73, stronger effect = lower value 1.03 | S. cerevisiae deletion strains, locus YML016C, strain PPZ1, stronger effect = lower value 0.99 | S. cerevisiae deletion strains, locus YML032C, strain rad52, stronger effect = lower value 0.985 | S. cerevisiae deletion strains, locus YML124C, strain tub3, stronger effect = lower value 0.988 | S. cerevisiae deletion strains, locus YMR078C, strain ctf18, stronger effect = lower value 0.993 | S. cerevisiae deletion strains, locus YMR223W, strain ubp8, stronger effect = lower value 0.979 | S. cerevisiae deletion strains, locus YMR263W, strain SAP30, stronger effect = lower value 1.01 | S. cerevisiae deletion strains, locus YMR307W, strain GAS1, stronger effect = lower value 0.999 | S. cerevisiae deletion strains, locus YNL067W, strain RPL9B, stronger effect = lower value 1.03 | S. cerevisiae deletion strains, locus YNL128W, strain TEP1, stronger effect = lower value 1.01 | S. cerevisiae deletion strains, locus YNL153C, strain GIM3, stronger effect = lower value 1.01 | S. cerevisiae deletion strains, locus YNL233W, strain BNI4, stronger effect = lower value 1.01 | S. cerevisiae deletion strains, locus YNL250W, strain rad50, stronger effect = lower value 0.981 | S. cerevisiae deletion strains, locus YNL271C, strain bni1, stronger effect = lower value 0.984 | S. cerevisiae deletion strains, locus YNL298W, strain CLA4, stronger effect = lower value 0.985 | S. cerevisiae deletion strains, locus YNL307C, strain MCK1, stronger effect = lower value 0.985 | S. cerevisiae deletion strains, locus YNL322C, strain KRE1, stronger effect = lower value 0.998 | S. cerevisiae deletion strains, locus YNR052C, strain pop2, stronger effect = lower value 0.98 | S. cerevisiae deletion strains, locus YOL006C, strain TOP1, stronger effect = lower value 1.1 | S. cerevisiae deletion strains, locus YOL012C, strain htz1 1.15 | S. cerevisiae deletion strains, locus YOL147C, strain pex11, stronger effect = lower value 0.986 | [4] 1 | S. cerevisiae deletion strains, locus YOR069W, strain VPS5, stronger effect = lower value 0.995 | S. cerevisiae deletion strains, locus YOR136W, strain idh2, stronger effect = lower value 0.983 | S. cerevisiae deletion strains, locus YOR144C, strain elg1, stronger effect = lower value 1 | S. cerevisiae deletion strains, locus YOR184W, strain ser1, stronger effect = lower value 0.974 | S. cerevisiae deletion strains, locus YOR316C, strain cot1, stronger effect = lower value 0.985 | S. cerevisiae deletion strains, locus YPL055C, strain LGE1, stronger effect = lower value 1.04 | S. cerevisiae deletion strains, locus YPL241C, strain CIN2, stronger effect = lower value 0.999 | S. cerevisiae deletion strains, locus YPR119W, strain clb2, stronger effect = lower value 0.988 | S. cerevisiae deletion strains, locus YPR141C, strain kar3, stronger effect = lower value 0.984 | S. cerevisiae deletion strains, locus YPR163C, strain tif3, stronger effect = lower value 0.988 | S. cerevisiae deletion strains, locus YPR167C, strain met16, stronger effect = lower value 1 | S. cerevisiae deletion strains, strain wtn01, stronger effect = lower value 0.995 | S. cerevisiae strains, strain wild type, stronger effect = lower value 0.995
